Test results published in PubChem BioAssay.
A number with no mark means an inactive call. No rule for the calls is given here.

molecular target: Pantothenate synthetase (Mycobacterium tuberculosis (strain ATCC 25618 / H37Rv)) (UniProt P9WIL5); experiment: Recombinant Mtb pantothenate synthetase (PanC) inhibitors, coupled enzyme, confirmatory (AID 375); conditions: coupled enzyme assay; at 10 µM, active compounds read high;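 also: 0% = full reaction with vehicle and 100% = no enzyme background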
Sequence (P9WIL5 whole entry, looked up): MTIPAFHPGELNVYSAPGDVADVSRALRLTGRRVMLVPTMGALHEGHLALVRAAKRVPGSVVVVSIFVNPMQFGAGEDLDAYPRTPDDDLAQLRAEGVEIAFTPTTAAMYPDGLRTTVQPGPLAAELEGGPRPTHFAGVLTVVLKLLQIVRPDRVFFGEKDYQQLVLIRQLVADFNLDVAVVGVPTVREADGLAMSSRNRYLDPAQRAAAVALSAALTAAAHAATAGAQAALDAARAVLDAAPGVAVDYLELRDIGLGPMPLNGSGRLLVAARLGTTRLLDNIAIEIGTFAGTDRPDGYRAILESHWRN

Compound | inhibition [%]
COc1ccc(CN(C(=O)CSc2nnc(-c3ccccc3F)o2)c2ccc(F)cc2)cc1 | 0
COc1ccc(C2c3c(oc4ccccc4c3=O)C(=O)N2c2ccc(C)cn2)cc1OC (stereo not given) | 0
COc1ccc(CC(=O)NCc2cccs2)cc1 | 3
O=c1c(-c2ccccc2)coc2c(CN3CCOCC3)c(O)ccc12 | 6
CC1=C(/C=C/C(C)=C/C=C/C(C)=C/C(=O)O)C(C)(C)CCC1 | 0
COc1ccc(C2CC(c3ccco3)n3ncnc3N2)cc1 (stereo not given) | 4
COc1ccc(OCc2cccc(C(=O)O)c2)cc1 | 0
O=S(=O)(c1ccccc1)N1CCSC1c1ccco1 (stereo not given) | 3
COC(=O)c1ccc(CN(c2ccccc2OC)S(=O)(=O)c2cccs2)o1 | 2
Cc1ccc(-c2[nH]nc3c2C(c2ccoc2)C(C#N)=C(N)O3)cc1C (stereo not given) | 0
COc1ccc(-c2nnc(SCC(=O)NC(=O)NCc3ccco3)o2)cc1 | 0
CN1CCN(S(=O)(=O)c2ccc(NC(=O)Nc3cccc(Cl)c3)cc2)CC1 | 1
COc1cc(S(=O)(=O)NC2CCCCC2C)ccc1Cl (stereo not given) | 0
CCN(CC)C(=O)CSc1nnc([C@@H](N)Cc2ccccc2)o1 | 0
O=C1c2oc3ccccc3c(=O)c2C(c2cccnc2)N1Cc1ccco1 (stereo not given) | 0
COc1ccc2[nH]c(=O)c(CNC3CCCCC3)cc2c1 | 0
CC(C)C[C@H](NC(=O)[C@@H]1O[C@H]1C(=O)O)C(=O)NCCCCN=C(N)N | 1
CCCC(=O)Nc1ccc(NC(=O)C2CC2)cn1 | 2
CCN(C1CCCCC1)S(=O)(=O)c1ccc(OC)c(C)c1 | 0
CC(=O)OC1c2ccccc2C(=O)N1c1ccccc1C (stereo not given) | 1

Compound | inhibition [%]
CCSc1nnc(N2C(=O)CC(c3ccsc3)C3=C2CC(C)(C)CC3=O)s1 (stereo not given) | 0
CC1(C)CC(=O)c2cc(OCC(=O)N3CCN(c4ccccc4F)CC3)ccc2O1 | 6
O=C(Nc1ccc(N2CCN(Cc3ccccc3Cl)CC2)cc1)c1cccnc1 | 4
COCCn1nnnc1C(c1ccc(OC)cc1)N1CCN(c2ccccc2F)CC1 (stereo not given) | 0
Cc1ccc(-c2nnc(-c3cccc(Br)c3)o2)cc1 | 0
Cc1cccc(-n2c(O)c(C=Nc3ccccc3N)c(=O)[nH]c2=O)c1 | 0
Cc1oc(-c2ccccc2F)nc1CS(=O)(=O)CC(=O)N1CCN(Cc2ccccc2)CC1 | 0
CCOC(=O)CN1CC23C=CC(O2)C(C(=O)Nc2ccc(OCC)cc2)C3C1=O (stereo not given) | 3
Cc1ccc2c(c1)-c1c(cnn1CC(=O)Nc1ccccc1N1CCN(C)CC1)CO2 | 0
O=C(O)c1ccc2c(c1)N(Cc1ccccc1F)C(=O)c1ccccc1S2=O (stereo not given) | 0
N#CC1=C(N)C(C#N)(C#N)[C@H](c2ccsc2)[C@H]2COCC=C12 | 0
CN1CCN(c2nc3c(c(=O)n(C)c(=O)n3C)n2Cc2cccc3ccccc23)CC1 | 0
CCCCN(c1ccccc1)S(=O)(=O)c1ccc2c(c1)CCN2C(=O)CCC(=O)O | 0
Cc1cc(C(=O)Nc2sc3c(c2C#N)CCCCC3)cs1 | 0
COc1cc2c(C)nc(C)c(C#N)c2cc1OC | 0
CCN(CC)CCOC(=O)c1c(C)oc2ccc(O)cc12 | 0
Cc1ccc(S(=O)(=O)NC(=O)c2cc(C)n(CCCn3ccnc3)c2C)cc1 | 2
O=C(NCC(c1cccnc1)N1CCN(c2ccc(F)cc2)CC1)OCc1ccccc1 (stereo not given) | 0
O=C(CN1CCN(Cc2ccc3c(c2)OCO3)CC1)Nc1ccc2c(c1)OCCO2 | 0
CCOC(=O)c1cnc(C(C)(C)C)[nH]c1=O | 10
